Giardia FBPA inh-1: inhibitors of Giardia lamblia fructose-1,6-bisphosphate aldolase; A8B2U2; purified Giardia FBPA; Potency, µM (highest dose often 59.6 µM), usual class: inhibitors; hit rate 0.71% among 290,000; AID 2451; also: nearly all actives have a fitted effect of over 55% in size
Target sequence (A8B2U2 whole entry, looked up): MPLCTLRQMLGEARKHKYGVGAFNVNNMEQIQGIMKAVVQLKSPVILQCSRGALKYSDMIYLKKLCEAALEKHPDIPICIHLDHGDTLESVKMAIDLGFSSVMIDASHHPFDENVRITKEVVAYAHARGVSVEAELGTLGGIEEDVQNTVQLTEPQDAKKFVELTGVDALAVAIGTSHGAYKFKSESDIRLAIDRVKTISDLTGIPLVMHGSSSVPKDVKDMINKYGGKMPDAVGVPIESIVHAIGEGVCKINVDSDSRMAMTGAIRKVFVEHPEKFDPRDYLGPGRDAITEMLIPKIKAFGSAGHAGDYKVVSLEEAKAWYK
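40 nM FBPA preincubated 10 min at RT with compound (up to 57.5 uM final), then substrate plus GAPDH/TPI/NAD/arsenate coupling and diaphorase/resazurin added. Fluorescence read after 20 min at RT, 525/598 nm.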
AmpC no deterg: AmpC beta-lactamase inhibition without detergent | AmpC nitrocefin hydrolysis, absorbance 480 nm, 0.0001% Triton | Potency, µM (highest dose often 57.1 µM), most hits filed as inhibitors | hit rate 0.52% among 330,000; also: nearly all actives have a fitted effect of over 20% in size
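20 mM phosphate pH 7.0 + 0.01% (detergent screen) or 0.0001% Triton X-100; 5.3 nM AmpC reagent; cpd preinc 15 min RT; nitrocefin (800 uM stock) to start; A480 q20 s × 4 min; Activity was normalised to no-enzyme and no-compound control wells.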
AmpC inh detg: blocks E. coli AmpC beta-lactamase in detergent assay. AmpC hydrolysis of nitrocefin, absorbance 480 nm, 0.01% Triton. Potency, µM (doses to about 114 µM), hits mostly inhibitors. hit rate 0.041% among 370,000. AID 485294; also: nearly all actives have a fitted effect of over 25% in size
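AmpC (5.3 nM in the dispensed reagent) in 20 mM phosphate pH 7.0 with 0.01% (detergent screen) or 0.0001% Triton X-100 was preincubated with compounds for 15 min at room temperature. Nitrocefin was then added from an 800 uM solution, and hydrolysis was followed at 480 nm.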
LmPK inh: inhibitors of Leishmania mexicana pyruvate kinase; Q27686; purified LmPK, Kinase-Glo ATP luminescence, 1 h; Potency, µM (series often up to 57.5 µM), most hits filed as inhibitors; hit rate 0.37% among 290,000
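ATP generated from ADP (0.1 mM) and PEP (0.5 mM) by 0.1 nM LmPK over 1 h at room temperature (pH 7.2 imidazole buffer) was detected by coupled luciferase luminescence. Values were normalized to uninhibited and no-enzyme wells.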
Tb PYK inh: inhibitors of Trypanosoma brucei pyruvate kinase | Potency, µM (top dose mostly 76.8 µM), most hits filed as inhibitors | hit rate 0.12% among 410,000 | AID 624173 | Q57TT1 | TbPYK enzyme, Kinase-Glo Plus ATP luminescence, 45 min; also: nearly all actives have a fitted effect of over 50% in size
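Activity of T. brucei pyruvate kinase was followed by Kinase-Glo Plus luminescence after the enzyme reacted 45 min at room temperature with 130 uM ADP (final) and substrate. Test compounds were added before ADP at multiple concentrations.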
RE007 growth inh: less growth of the S. pombe RE007 Vpr strain; S. pombe RE007 Vpr strain, BacTiter-Glo ATP luminescence, 24 h; hit rate 0.21% among 360,000; Potency, µM (series often up to 92.2 µM), usual class: inhibitors; active = well fitted falling curve with a large enough effect; inconclusive = small, poorly fitted or top-dose-only effect; inactive = no such curve, though single readings can be large or run the other way; also: nearly all actives have a fitted effect of over 50% in size
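Fission yeast RE007 carrying one integrated HIV-1 vpr copy, seeded at OD 0.01 in PMG+AL medium with 23 nL pinned compound. Grown 24 h at 30 degrees; viability read by BacTiter-Glo luminescence after 5 min.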
Giardia growth: blocks growth of Giardia lamblia trophozoites; Potency, µM (doses to about 57.5 µM), actives largely listed as inhibitors; shares compounds with Giardia FBPA inh-1; hit rate 5% among 1,500; Giardia lamblia trophozoite growth inhibition;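 also: trophozoites exposed to compound for 48 h at 37 °C; nearly all actives have a fitted effect of over 70% in size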
Mammalian tox: counter-screen for Giardia aldolase inhibitors: mammalian cell toxicity; shares compounds with Giardia FBPA inh-1; mammalian cell viability counter-screen, qHTS; Potency, µM (doses to about 57.5 µM), hits mostly inhibitors; hit rate 4% among 1,500;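 also: Chinese hamster ovary cells used as mammalian cytotoxicity surrogate; viability measured as cellular ATP by luminescence; compound exposure lasted 48 h before reading; nearly all actives have a fitted effect of over 60% in size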
Giardia FBPA inh-2: confirmation of Giardia fructose-bisphosphate aldolase inhibitors; shares compounds with Giardia FBPA inh-1; Potency, µM (highest dose often 57.5 µM), most hits filed as inhibitors; AID 2787; hit rate 5% among 1,500; purified Giardia aldolase enzyme activity, qHTS; also: nearly all actives have a fitted effect of over 45% in size
Rabbit aldolase: blocks rabbit muscle aldolase in Giardia aldolase selectivity test | shares compounds with Giardia FBPA inh-1 | Rabbit muscle FBPA enzyme inhibition, selectivity counter-screen | Potency, µM (series often up to 57.5 µM), actives largely listed as inhibitors | hit rate 4% among 1,500; also: nearly all actives have a fitted effect of over 60% in size
GAPDH coupling: counter-screen for Giardia aldolase inhibitors: GAPDH coupling enzyme; shares compounds with Giardia FBPA inh-1; GAPDH coupling enzyme counterscreen, biochemical, qHTS; Potency, µM (top dose mostly 57.5 µM), hits mostly inhibitors; hit rate 6% among 1,500; AID 2795; also: nearly all actives have a fitted effect of over 55% in size
Hits are given with their value; – = inactive; ? = inconclusive; · = not tested or not shown; [ ] = dose if it differs, or a comment. An excerpt weighted towards active compounds, which were near 1.4% of everything screened. Unless noted, calls follow the shape of the dose curve; as a rule, active = well fitted curve in the direction sought with a large enough effect; inconclusive = small, poorly fitted or top-dose-only effect, or another doubt; inactive = no such curve, though single readings can be large; an effect the other way counts as inactive or inconclusive.

SMILES	Giardia FBPA inh-1	AmpC no deterg	AmpC inh detg	LmPK inh	Tb PYK inh	RE007 growth inh	Giardia growth	Mammalian tox	Giardia FBPA inh-2	Rabbit aldolase	GAPDH coupling
Cn1cc(C(=O)Nc2ccc(Cl)cc2)c(C(F)(F)F)n1	–	–	–	–	–	–	·	·	·	·	·
CC(CN1CCCC1)OC(=O)c1ccc(Cl)cc1Cl (stereo not drawn)	16µM	–	–	–	–	–	–	–	–	–	–
CCC(C)c1ccc(NC(=O)CN(C)CC(=O)Nc2cccc(OC)c2)cc1 (stereo not drawn)	16µM	–	–	–	–	–	?	–	–	–	–
Cc1ccc2[nH]c3c(=O)n(CC(=O)N4CCCC(C)C4)ncc3c2c1 (stereo not drawn)	·	·	–	·	–	·	·	·	·	·	·
Cc1cc(Cl)ccc1N=c1ssnc1Cl	16µM	–	–	–	?	–	–	–	–	–	–
Cc1c(Cl)cccc1N1C(N)=C(C#N)C(c2cc(CN3CCOCC3)cs2)C2=C1CCCC2=O (stereo not drawn)	·	·	–	·	–	·	·	·	·	·	·
Cc1nc(=S)n(-c2ccccc2)[nH]1	–	–	–	–	?	–	·	·	·	·	·
CCOc1ccc2[nH]c(S(=O)(=O)CC)nc2c1Cl	3.5µM	·	–	–	–	–	–	–	–	–	–
Nc1ccccc1N=c1ssnc1Cl	?	–	–	–	?	–	·	·	·	·	·
O=c1ccc2c(-c3ccccc3)c3ccc(O)cc3oc-2c1	14µM	–	–	–	–	–	?	–	–	–	–
Cc1ccc(S(=O)(=O)N2CCN(C3CC4CCC3C4)CC2)cc1 (stereo not drawn)	14µM	–	–	–	–	–	–	–	–	–	–
CN1CCc2c1nc1ccccc1c2NC(=O)CN1CCCC1	18µM	–	–	–	–	–	–[10.4 µM]	–	–	–	–
C/C(=C\C(=O)Nc1ccccc1C(=O)O)c1ccc2ccccc2c1	·	·	·	·	–	·	·	·	·	·	·
O=C(Nc1nc(-c2ccccn2)cs1)Nc1ccc(F)cc1F	?	–	–	–	–	–	·	·	·	·	·
CN(CCOc1ccccc1)CC(=O)Nc1ccc(Cl)c(S(=O)(=O)N(C)C)c1	16µM	–	?	–	–	–	–[10.4 µM]	–	–	–	–
Cc1ccc2nc(-c3cccc(N)c3)oc2c1	–	–	–	–	–	–	·	·	·	·	·
COc1ccc(OC)c(N=c2ssnc2Cl)c1	18µM	–	–	–	28µM	?	?	–	–	–	–
COc1ccccc1OCc1nn[nH]n1	32µM	–	?	–	–	–	?	–	–	–	–
O=C(CN1CCCC1)Nc1ccc(OC(F)(F)F)cc1	?	–	–	–	–	–	·	·	·	·	·
COc1ccc(OCCN(C)CC(=O)Nc2c(C)cccc2C)cc1	14µM	–	–	–	–	–	–[10.4 µM]	–	–	–	–
COc1cccc(NC(=O)CN(C)CC(=O)Nc2ccc3c(c2)OCO3)c1	·	–	·	·	–	–	·	·	·	·	·
S=C(Nc1cccnc1)Nc1cccc2cnccc12	?	–	?	–	–	–	·	·	·	·	·
CC(C)CC(=O)N1CCN(Cc2ccc(Cl)cc2)CC1	28µM	–	?	–	–	–	–	–	–	–	–
Cc1ccccc1NC(=O)CSc1ccc(-c2cccs2)nn1	·	·	–	·	–	·	·	·	·	·	·
